Laboratory results published in PubChem BioAssay (NCI).
Compounds without any hit were thinned out: in the full panel of roughly 79,000, 15% have a hit. A number with no mark means an inactive call. Calls of active or inactive are those of the source. No stated cut-off is given here; in the data, active means growth inhibition above about 70%; inactive means the rest.

Key:
[1] = NCI Yeast Anticancer Drug Screen. Data for the rad50 strain (AID 155);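 further: 0% = growth of vehicle-only cultures of the same strain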; settings: S. cerevisiae rad50 strain growth inhibition, hits give high values
Procedure, shortened: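 Yeast carrying a defined DNA repair defect were exposed to test compounds, and growth was compared with vehicle-treated controls to give percent inhibition.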

[2] = NCI Yeast Anticancer Drug Screen. Data for the mec2-1 strain (AID 157); settings: S. cerevisiae mec2-1 strain, hits give high values
Procedure, shortened: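 Vehicle-treated cultures served as reference for growth inhibition of compound-exposed mec2-1 yeast.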

[3] = NCI Yeast Anticancer Drug Screen. Data for the sgs1 mgt1 strain (AID 161);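 further: 0% = growth of cultures given vehicle only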; settings: S. cerevisiae sgs1 mgt1 strain, hits give high values
Procedure, shortened: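 Read-out: growth inhibition vs vehicle controls. Cells: mutant yeast strain deficient in DNA damage repair.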

[4] = NCI Yeast Anticancer Drug Screen. Data for the cln2 rad14 strain (AID 165);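 further: 0% = growth equal to vehicle treated cultures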; settings: S. cerevisiae cln2 rad14 strain, hits give high values
Procedure, shortened: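 Each compound was tested on cln2 rad14 yeast. Inhibition of growth was calculated against vehicle-exposed controls.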

[5] = NCI Yeast Anticancer Drug Screen. Data for the bub3 strain (AID 167); settings: S. cerevisiae bub3 mutant strain, hits give high values
Procedure, shortened: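 Compounds were applied to a genetically altered yeast strain carrying a cell-cycle control defect. Growth inhibition was scored against vehicle-treated controls.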

[6] = NCI Yeast Anticancer Drug Screen. Data for the mlh1 rad18 strain (AID 175); settings: S. cerevisiae mlh1 rad18 strain growth inhibition, hits give high values
Procedure, shortened: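 Vehicle-treated cultures served as the reference for growth inhibition in a yeast strain carrying DNA damage repair alterations exposed to each compound.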

[7] = at 5.0 µM (retest, dose inferred, filed as 0.5)
[8] = at 50.0 µM (retest, dose inferred, filed as 5.0)

| SMILES | growth inhibition [1, 7] | growth inhibition [1, 8] | growth inhibition ([1]; at 50.0 µM) | growth inhibition [2, 7] | growth inhibition [2, 8] | growth inhibition ([2]; at 50.0 µM) | growth inhibition [3, 7] | growth inhibition [3, 8] | growth inhibition ([3]; at 50.0 µM) | growth inhibition [4, 7] [%] | growth inhibition [4, 8] | growth inhibition ([4]; at 50.0 µM) | growth inhibition [5, 7] | growth inhibition [5, 8] | growth inhibition ([5]; at 50.0 µM) | growth inhibition [6, 7] | growth inhibition [6, 8] | growth inhibition ([6]; at 50.0 µM) |
| --- | --- | --- | --- | --- | --- | --- | --- | --- | --- | --- | --- | --- | --- | --- | --- | --- | --- | --- |
| O=[N+]([O-])c1c(I)ccc2ccccc12 | -24% | 90% (active) | 41.9% | 0% | 89% (active) | -0.95% | -6% | 95% (active) | 17.6% | -9 | 41% | 11.5% | -2% | 66% | 5.25% | 1% | 94% (active) | 36.5% |
| C/C(=N/NC(N)=S)C(CN1CCOCC1)C(C1=C(O)c2ccccc2OC1)c1ccccc1 (stereo not given) | 26% | 26% | 75% (active) | 28% | 28% | 71.8% (active) | 24% | 24% | 80.9% (active) | 6 | 6% | 75.4% (active) | 24% | 24% | 71% (active) | 26% | 26% | 77.7% (active) |
| CCCCCC(C)(C)N=C=S | 3% | 0% | 7% | -1% | 2% | -1.65% | -1% | -3% | -1.85% | 5 | 1% | 10.3% | 1% | 0% | 8.3% | -5% | 1% | -5.6% |
| N#CC1CCC(c2ccccc2)(c2ccccc2)C1=O (stereo not given) | 5% | 99% (active) | 94.6% (active) | 5% | 99% (active) | 99.7% (active) | 4% | 100% (active) | 99.6% (active) | -2 | 99% (active) | 97.5% (active) | -4% | 98% (active) | 74.3% (active) | -5% | 98% (active) | 99.5% (active) |
| CC1C[C@]2(C)C(=S)Nc3ccccc3[C@@H]2Nc2ccccc21 (stereo not given in full) | -1% | 43% | 21.9% | 8% | 55% | 17.9% | 23% | 74% (active) | 48.8% | 26 | 60% | 19.8% | 24% | 82% (active) | 42.3% | 6% | 58% | 63.3% |
| COc1ccc2c(c1)[n+]([O-])c(-c1ccc(Cl)cc1)c(N)[n+]2[O-] | 33% | 98% (active) | 99.2% (active) | 29% | 98% (active) | 99.3% (active) | 39% | 99% (active) | 99.3% (active) | 46 | 95% (active) | 98.8% (active) | 80% (active) | 99% (active) | 99.2% (active) | 79% (active) | 99% (active) | 99% (active) |
| Cc1ccc2c(c1)-c1c(c3c(c4c1-c1cc(C)ccc1CC4)C(=O)OC3=O)CC2 | 14% | 72% (active) | 43.9% | 10% | 43% | 16.7% | 2% | 59% | 12.2% | 14 | 41% | 3.45% | 4% | 47% | 7.65% | 9% | 56% | 36.5% |
| O=C1c2ccccc2C(=O)c2c1ccc(O)c2O | 79% (active) | 96% (active) | 83.3% (active) | 75% (active) | 94% (active) | 75.8% (active) | 91% (active) | 94% (active) | 81.5% (active) | 23 | 63% | 65.7% | 80% (active) | 93% (active) | 77.9% (active) | 90% (active) | 96% (active) | 79% (active) |
| O=C(O)/C=C/C(=O)c1ccccc1 | 7% | 76% (active) | 15.1% | 5% | 72% (active) | 57.5% | 3% | 66% | 46.3% | -3 | 13% | 3.6% | -6% | 71% (active) | 67.2% | 6% | 80% (active) | 72% (active) |
| COC(=O)C1=C(C(=O)OC)C2(C)OC1C(=O)C21CC1 (stereo not given) | 15% | 85% (active) | 88.3% (active) | 18% | 94% (active) | 84.6% (active) | 23% | 94% (active) | 86.8% (active) | 6 | 70% (active) | 76.2% (active) | 20% | 91% (active) | 93.6% (active) | 18% | 94% (active) | 94.5% (active) |
